Integrin act MD – activates integrin-mediated alleviation for muscular dystrophy. Potency, µM (series often up to 38.3 µM), for inactives: at the top dose activation, actives largely listed as activators. AID 624291. alpha7betagal myoblasts, beta-gal FDG fluorescence, 48 h. 350,000 tested, 0.064% active;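 note: potency is the fitted concentration of half-maximal effect; 100% = response of the positive control SU9516; nearly all actives have a fitted effect of over 60% in size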
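alpha7betagal+/- myoblasts (passage 13, 250/well) treated 48 h at 37C with compounds at 1:260 dilution of DMSO stock. Lysed, then beta-galactosidase activity read as FDG fluorescence (ex 480/em 540) after 30 min, with pre-read for autofluorescence.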
ATXN2 expr inh – reduces ATXN2 reporter expression in HEK-293 cells; HEK-293 ATXN2-luciferase reporter, luminescence, 24 h; Potency, µM (highest dose often 57 µM), inactives show at the highest dose activity change, negative = inhibition, actives largely listed as inhibitors; 360,000 tested, 0.72% active; AID 1745845; note: potency is the fitted concentration of half-maximal effect; % is set by controls: 0 for no effect and ±100 for the full control effect; nearly all actives have a fitted effect of over 55% in size
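ATXN2-luciferase reporter cells (luciferase flanked by upstream and downstream ATXN2 gene portions) were treated 24 h at 37 °C with compounds at up to 57 uM. SteadyGlo luminescence gave expression; GF-AFC fluorescence gave viability.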
IL1B secr inh – blocks inflammasome-driven IL-1 beta release; THP-1 LPS/ATP IL-1B secretion, AlphaLISA, 16 h; active compounds read low; activity change, % at 57.5 µM; 360,000 tested, 4.7% active; AID 743279; in the data active = activity change below about -50%; inconclusive = mostly about -30% to -49%; note: % is set by controls: 0 for no effect and ±100 for the full control effect
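THP-1 cells pretreated 1 hr with compounds (up to 57.5 uM final), then stimulated with LPS (250 ng/mL final) plus ATP (1.25 mM final); secreted IL-1B measured by AlphaLISA after 16 hr, decreased signal indicating inhibition.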
S2 tox – reduces viability in counter-screen for ATXN expression inhibitors | 400,000 tested, 0.49% active | S2 cells (HEK-293 line with an ATXN2-luciferase reporter) viability, CellTiter-Fluor protease fluorescence, 24 h | Potency, µM (top dose mostly 56.7 µM), hits mostly cytotoxic | AID 651635; note: potency is the fitted concentration of half-maximal effect; nearly all actives have a fitted effect of over 40% in size
DRD3 antagonist – blocks the human D3 dopamine receptor | D3R cells, DiscoveRx beta-arrestin luminescence, antagonist mode; active compounds read low | AID 652054 | max response, negative = inhibition, % | P35462 | 360,000 tested, 2.5% active; in the data active = max response below about -50%; inconclusive = no clear call, values can overlap the other calls; note: % is set by controls: 0 for no effect and ±100 for the full control effect
Target sequence (P35462 whole entry, looked up): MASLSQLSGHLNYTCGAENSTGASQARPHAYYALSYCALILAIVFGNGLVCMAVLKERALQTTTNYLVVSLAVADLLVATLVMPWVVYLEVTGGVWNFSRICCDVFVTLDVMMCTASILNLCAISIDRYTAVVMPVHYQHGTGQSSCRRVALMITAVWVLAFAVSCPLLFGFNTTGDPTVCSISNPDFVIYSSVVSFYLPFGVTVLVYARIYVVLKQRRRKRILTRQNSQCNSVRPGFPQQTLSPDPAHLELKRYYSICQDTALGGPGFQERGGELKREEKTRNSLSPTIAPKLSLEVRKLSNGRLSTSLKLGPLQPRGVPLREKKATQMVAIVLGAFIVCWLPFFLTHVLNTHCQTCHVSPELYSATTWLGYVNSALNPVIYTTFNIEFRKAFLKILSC
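Cells plated overnight at 1500 cells/well, then exposed to library compounds with dopamine controls for 90 minutes at 37 degrees C. DiscoveRx reagent added for 30–60 minutes at room temperature; luminescence read, quantitative HTS format.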
DRD3 agonist – agonists of human D3 dopamine receptor; P35462; D3R DiscoveRx beta-arrestin cells, luminescence, 90 min; 410,000 tested, 0.58% active; max activation, %; AID 652048; in the data active = max activation above about 30%; note: 0% is about no effect
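Agonist mode: compounds and dopamine controls were applied to plated cells for 90 min at 37 degrees C after an overnight attachment at 1500 cells/well. Luminescent read-out followed 30 - 60 minutes at room temperature with DiscoveRx detection reagent.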
* marks the source's active call; other numbers are inactive results; i = inactive; ? = inconclusive; . = no result shown; [ ] = another dose, or the depositor's remark. Shown are actives, neighbours in structure and some others; about 7% of the full set was active somewhere. Unless noted, calls come from the whole dose curve; as a rule, active = well fitted curve in the direction sought with a large enough effect; inconclusive = small, poorly fitted or top-dose-only effect, or another doubt; inactive = no such curve, though single readings can be large; an effect the other way counts as inactive or inconclusive.

SMILES	Integrin act MD	ATXN2 expr inh	IL1B secr inh	S2 tox	DRD3 antagonist	DRD3 agonist
CCNC(=O)C1OC(n2cnc3c(N)ncnc32)C(O)C1O (centres undefined)	-3.8%	-1.4%	?	i	0.0	4.5
CC(=O)C1C(N2CC2)CC2C3CCC4=CC(=O)CCC4(C)C3CCC21C (centres undefined)	-35.0%	-17.2%	-61.2*	?	0.0	2.6
O=c1[nH]c2ccccc2n1C1CCN(C(c2ccccc2OC(F)(F)F)c2nnnn2-c2ccc3c(c2)OCCO3)CC1 (centres undefined)	.	12.6µM*	-55.7*	.	13.3	34.8*
COC(=O)CSC1=NP(=S)(SCC(=O)OC)N2CCCC2=C1C#N (centres undefined)	-31.0%	1.9%	-94.3*	i	-20.7	0.8
Cc1ccsc1C(=O)C1CCCN(Cc2cnn(C(C)C)c2)C1 (centres undefined)	-12.3%	.	-5.4	i	-72.9*	-10.8
CN(C)S(=O)(=O)c1cccc(C(=O)N2CCC(C(=O)O)(c3ccccc3)CC2)c1	0.0%	-6.8%	-1.1	i	0.9	-5.5
CC(=O)c1ccc(OC(C)C)c(Cc2c(O)[nH]c(=S)[nH]c2=O)c1	-17.0%	-3.9%	2.7	?	-3.0	-5.6
Cn1cc([N+](=O)[O-])c(C(=O)Nc2ccc3c(C(F)(F)F)cc(=O)oc3c2)n1	-30.4%	-3.7%	-95.0*	i	-8.5	3.0
CCCN1CCC[C@H](c2cccc(O)c2)C1	.	1.2%	-7.9	i	16.2	121.1*
C=C1C(O)[C@@H]2O[C@]3(CC[C@H](/C=C/C(C)[C@@H]4CC(C)=CC5(O[C@H](C[C@@](C)(O)C(=O)O)CCC5O)O4)O3)CC[C@H]2O[C@@H]1C(O)CC(C)[C@H]1OC2(CCCCO2)CCC1C (some centres undefined)	?	0.316µM*	?	?	-131.6*	-70.3
COc1cccc(C(c2nnnn2-c2ccc3c(c2)OCCO3)N2CCC(n3c(=O)[nH]c4ccccc43)CC2)c1OC (centres undefined)	.	15.8µM*	32.3	i	22.9	2.7
C[C@H]1CCC/C=C/[C@@H]2C[C@H](O)C[C@H]2[C@@H](O)/C=C/C(=O)O1	-16.8%	?	-53.5*	?	16.1	6.6
CCC1(CCC(C)C)C(=O)NC(=O)N(c2ccccc2)C1=O (centres undefined)	.	-8.7%	10.9	i	-10.0	-5.6
Fc1ccccc1N1CCN(Cc2ccc3c(c2)OCO3)CC1	-5.1%	2.1%	-4.4	i	?	23.2
O=[N+]([O-])O[C@H]1CO[C@H]2[C@H]1OC[C@@H]2O[N+](=O)[O-]	.	.	.	i	.	.
C/C(=N\NC(=O)c1ccncc1)c1c(O)[nH]c(=O)[nH]c1=O	7.0%	9.9%	21.2	i	7.3	-9.3
CCN1CCOC(c2ccccc2)C1 (centres undefined)	0.0%	0.2%	6.7	i	5.3	23.1
CC1C(=O)C(C)C(c2ccc(Cl)cc2)NC1c1ccc(Cl)cc1 (centres undefined)	-26.5%	43.5%	23.9	i	-60.6*	-5.7
CN1CCN(c2cc(N3CCCC3)c([N+](=O)[O-])cc2F)CC1	12.6%	-13.8%	?	?	-78.5*	1.9
Clc1ccccc1N1CCN(Cc2ccc3c(c2)OCO3)CC1	-28.3%	-21.0%	-21.7	?	-88.1*	-14.4
C[N+]1(C)C2CCC1CC(OC(=O)C(CO)c1ccccc1)C2 (centres undefined)	-7.8%	.	0.6	?	2.9	-3.1
CSc1nc(N)c(N=Nc2ccc([As](=O)(O)O)cc2)c(=O)[nH]1	-21.8%	1.7%	?	?	-0.7	9.0
COc1cc2c(cc1O)C[C@H]1c3c(cc(O)c(OC)c3-2)CCN1C	.	0.1%	0.2	?	3.2	-56.6
O=c1[nH]c(=O)n(C2CCCCCC2)c(O)c1C=NCCCN1CCOCC1	16.4%	2.9%	7.9	i	-61.4*	-5.7
c1ccc(CCc2ccc3n2Cc2cnnn2-c2ccccc2-3)cc1	-5.8%	-15.4%	-57.6*	i	-20.2	-6.3
CCC(=NCc1ccc2c(c1)OCO2)c1c(O)n(C2CCCCC2)c(=O)[nH]c1=O	-48.5%	-13.4%	1.4	i	-6.9	9.0
Fc1ccccc1N1CCN(Cc2c(F)cccc2F)CC1	-12.6%[7.66 µM]	0.8%	14.3	i	?	-8.7
CCC1(O)C(=O)OCc2c1cc1n(c2=O)Cc2cc3c(N)cccc3nc2-1 (centres undefined)	-28.4%	?	-96.7*	?	2.0	-5.2
COC(=O)C1=C(c2cc3ccccc3o2)C[C@@H]2CC[C@H]1N2C	12.7%	9.1%	0.1	i	-20.2	-25.6
